Bioassay records deposited in PubChem by several laboratories.
sEH inh – soluble epoxide hydrolase inhibitors, primary screen, biochemical, human sEH. recombinant human sEH enzymatic activity assay. inhibition, % at 2 µM. 91,000 tested, 0.34% active. Bifunctional epoxide hydrolase 2 (Homo sapiens), P34913; in the data active = inhibition above about 80%
LYP act – LYP phosphatase activators, primary screen, biochemical, DiFMUP fluorescence, 2 µM; 96,000 tested, 0.11% active; activation, % at 2 µM; Tyrosine-protein phosphatase non-receptor type 22 (Homo sapiens), Q9Y2R2; recombinant LYP; 0 = plate median, 100 = signal doubled;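 active = activation at 2 µM above a set limit, the mean plus 5 SD, cut at about 37% in these data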
Target sequence (Q9Y2R2 whole entry, looked up): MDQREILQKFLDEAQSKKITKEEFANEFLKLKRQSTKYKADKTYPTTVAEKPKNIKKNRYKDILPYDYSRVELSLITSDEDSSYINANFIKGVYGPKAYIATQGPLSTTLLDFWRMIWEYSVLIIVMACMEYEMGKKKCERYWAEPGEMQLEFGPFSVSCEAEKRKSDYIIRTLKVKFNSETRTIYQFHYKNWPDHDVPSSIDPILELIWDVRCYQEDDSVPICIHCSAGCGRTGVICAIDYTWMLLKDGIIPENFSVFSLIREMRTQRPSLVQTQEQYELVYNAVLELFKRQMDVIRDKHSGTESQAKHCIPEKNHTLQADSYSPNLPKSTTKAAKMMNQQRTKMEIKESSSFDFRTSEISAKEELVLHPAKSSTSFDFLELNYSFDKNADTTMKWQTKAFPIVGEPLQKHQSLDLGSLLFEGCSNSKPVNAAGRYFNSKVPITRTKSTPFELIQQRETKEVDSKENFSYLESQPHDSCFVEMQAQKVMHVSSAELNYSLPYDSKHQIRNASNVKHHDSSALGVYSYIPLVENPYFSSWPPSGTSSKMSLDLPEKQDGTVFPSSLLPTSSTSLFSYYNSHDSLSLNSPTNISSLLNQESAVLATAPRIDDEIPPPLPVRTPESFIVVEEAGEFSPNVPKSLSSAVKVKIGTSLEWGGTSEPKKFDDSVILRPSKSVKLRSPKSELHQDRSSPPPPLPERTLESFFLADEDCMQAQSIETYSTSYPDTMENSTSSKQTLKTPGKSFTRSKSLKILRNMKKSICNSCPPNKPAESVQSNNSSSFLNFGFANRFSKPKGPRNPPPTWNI
Measles CPE – compounds protecting cells from measles virus cytopathic effect, primary screen, measles RdRp inhibitor project, single point, MLSMR library, absorbance. Measles virus-infected cells, CPE protection. protection (pct of control), % at 4 µM. 140,000 tested, 1.5% active. AID 841, 2007; in the data active = protection mostly above about 24%, no sharp cut-off; inactive = mostly below about 26%
sEH activator – soluble epoxide hydrolase activators, primary screen, biochemical, human sEH | activation, % at 2 µM | Bifunctional epoxide hydrolase 2 (Homo sapiens), P34913 | purified human sEH enzymatic activity, activator screen | AID 717, 2007 | 91,000 tested, 0.04% active; in the data active = activation above about 37%
PTPN22 inh 2 – PTPN22 phosphatase inhibitors, primary screen, biochemical, DiFMUP fluorescence, 2 µM | Tyrosine-protein phosphatase non-receptor type 22 (Homo sapiens), Q9Y2R2 | inhibition, % at 2 µM | AID 640, 2007 | 96,000 tested, 0.21% active | recombinant LYP catalytic domain;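 active = inhibition at 2 µM at or above a set limit, the screen mean plus 3 SD, cut at about 24% in these data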
A number is an active result. A selection: hits, their analogues and other compounds. The true share with any hit is near 1.7%.

`Cc1c(NC(=O)COC(=O)c2cc(-c3ccc(-c4ccccc4)cc3)nc3ccccc23)c(=O)n(-c2ccccc2)n1C` gave Measles CPE 38.1.
For Cn1cnnc1SCC(=O)Nc1cc(S(=O)(=O)N2CCCCCC2)ccc1Cl the results were Measles CPE inactive.
`CC(C)(C)C(=O)OCCNc1nc(-c2ccccc2)nc2ccccc12` gave Measles CPE inactive.
`C[N+]1(CCCCCCC(=O)/C=N/O)CCCCCC1` gave sEH inh inactive, LYP act inactive, Measles CPE 32, sEH activator inactive and PTPN22 inh 2 inactive.
For CC(C)Nc1nc(NC(C)C)nc(NS(=O)(=O)c2ccc(N)cc2)n1 the results were sEH inh inactive, LYP act inactive, Measles CPE 30, sEH activator inactive and PTPN22 inh 2 inactive.
O=C(C1CCCN(S(=O)(=O)c2ccc(F)cc2)C1)N1CCCC1 (stereo unspecified) was read as sEH inh inactive, LYP act inactive, Measles CPE inactive, sEH activator inactive and PTPN22 inh 2 inactive.
For CCCCC(CC)CNC(=O)CCS(=O)(=O)c1cccc2nsnc12 (stereo unspecified) the results were Measles CPE inactive.
Screening COC(=O)CCCCCNc1ccc(C(=O)OC)cc1N returned sEH inh inactive, LYP act inactive, Measles CPE 30.2, sEH activator inactive and PTPN22 inh 2 inactive.
`Cn1cc(C(=O)NCc2cccs2)c(=O)c2cc(S(=O)(=O)N3CCCC3)ccc21` gave Measles CPE inactive.
For O=C(CCCCn1c(=O)c2ccccc2n(CC(=O)NC2CCCC2)c1=O)NC1CCCC1 the results were sEH inh inactive, LYP act inactive, Measles CPE 88, sEH activator inactive and PTPN22 inh 2 inactive.
For O=C(O)CCCCCN1C(=O)/C(=C\c2ccncc2)SC1=S the results were Measles CPE inactive.
`O=C(/C=C/c1ccccc1)Nn1c(-c2cccc([N+](=O)[O-])c2)nc2ccccc2c1=O` gave Measles CPE inactive.
Cc1noc(C)c1S(=O)(=O)N1CCC(C(=O)N2CCN(c3ccc(F)cc3)CC2)CC1 was read as sEH inh inactive, LYP act inactive, Measles CPE inactive, sEH activator inactive and PTPN22 inh 2 inactive.
`C=CCOc1ccc2nnc(C)n2n1` gave Measles CPE inactive.
For CC1=CC2=NC(=O)/C(=C\c3cccn3CCOc3cc(C)ccc3C)C(=N)N2O1 the results were Measles CPE inactive.
`O=C(CN1CCN(C/C=C/c2ccccc2)CC1)Nc1cc([N+](=O)[O-])ccc1Cl` gave Measles CPE inactive.
`CCc1cccc(CC)c1NC(=O)/C(C#N)=C/c1ccccc1C(F)(F)F` gave Measles CPE inactive.
For CC1CCCC(NC(=O)Cc2ccc(Br)cc2)C1C (stereo unspecified) the results were sEH inh inactive, LYP act inactive, Measles CPE inactive, sEH activator inactive and PTPN22 inh 2 inactive.
For Cc1cc(/C=C2/C(=O)NN(c3ccccc3)C2=O)c(C)n1-c1ccc(O)cc1 the results were Measles CPE inactive.
Screening CN1C(c2ccc(F)cc2)=CS/C1=C(/C#N)c1nnc(N2CCOCC2)n1-c1ccccc1 returned Measles CPE inactive.
Screening COc1cccc(C(=O)N(Cc2cc3cc(C)ccc3[nH]c2=O)C(C)C)c1 returned LYP act inactive, Measles CPE inactive and PTPN22 inh 2 inactive.
O=C(Cn1ncc2ccccc21)N1CCc2ccccc21 was read as Measles CPE 45.
`NC(=S)Cc1nc2n(n1)Cc1ccccc1-2` gave sEH inh inactive, LYP act inactive, Measles CPE 49.6, sEH activator inactive and PTPN22 inh 2 inactive.
Screening O=C(CN1C2CCCC1CC(NC(=O)c1ccccc1)C2)Nc1nccs1 (stereo unspecified) returned sEH inh inactive, LYP act inactive, Measles CPE inactive, sEH activator inactive and PTPN22 inh 2 inactive.
`CCC(=O)Nc1cc(ON=C(C)C)cc([N+](=O)[O-])c1` gave Measles CPE 96.
`CCCNC(=O)C(=O)N/N=C/c1cccs1` gave Measles CPE 50.
For c1ccc(COc2ccc(OCCCn3cncn3)cc2)cc1 the results were sEH inh inactive, LYP act inactive, Measles CPE 30, sEH activator inactive and PTPN22 inh 2 inactive.
Cn1nc(-c2ccc(Cl)cc2)nc2c(=O)n(C)c(=O)nc1-2 was read as sEH inh inactive, LYP act inactive, Measles CPE inactive, sEH activator inactive and PTPN22 inh 2 45.
For C=CCc1cc(Cl)ccc1OCCOCCNCCOC the results were Measles CPE inactive.
Screening CNC(=O)N(C1=NCCCCC1)c1ccc(Br)cc1 returned Measles CPE inactive.
`COc1ccc(CC(=O)Nc2ccc(C(=O)Nc3ccccc3C(=O)O)cc2)cc1OC` gave Measles CPE inactive.
For O=C(Cn1cccc1)N1CCc2ccccc21 the results were sEH inh inactive, LYP act inactive, Measles CPE 100, sEH activator inactive and PTPN22 inh 2 inactive.
`CCC1(C(=O)OC)NC(c2ccco2)C2C(=O)N(c3ccccc3)C(=O)C21` (stereo unspecified) gave sEH inh inactive, LYP act inactive, Measles CPE 78, sEH activator inactive and PTPN22 inh 2 inactive.
`COc1ccccc1NC(=O)CCn1c(=O)sc2ccccc21` gave sEH inh inactive, LYP act inactive, Measles CPE 51, sEH activator inactive and PTPN22 inh 2 inactive.
For NC(=O)c1ccc(-n2nnnc2SCC(=O)Nc2ccc(N3CCOCC3)c(Cl)c2)cc1 the results were sEH inh inactive, LYP act inactive, Measles CPE 32, sEH activator inactive and PTPN22 inh 2 inactive.
Screening CCC(CC)C(=O)Nc1c(C)n(C)n(-c2ccccc2)c1=O returned sEH inh inactive, LYP act inactive, Measles CPE 47.9, sEH activator inactive and PTPN22 inh 2 inactive.
For C=CCn1c(SCc2nc(N)nc(N(C)C)n2)nnc1-c1cccnc1 the results were sEH inh inactive, LYP act inactive, Measles CPE 36, sEH activator inactive and PTPN22 inh 2 inactive.
For Cc1ccc(C2=NN3C(C(=O)c4ccccc4)Oc4ccccc4C3C2)cc1 (stereo unspecified) the results were sEH inh inactive, LYP act inactive, Measles CPE inactive, sEH activator inactive and PTPN22 inh 2 inactive.
Screening Cc1nnc(N(Cc2ccco2)C(=O)c2ccc(C#N)cc2)s1 returned sEH inh inactive, LYP act inactive, Measles CPE inactive, sEH activator inactive and PTPN22 inh 2 27.
For CC(=O)NC1CC2CCCC(C1)N2C(=O)Nc1ccc(Cl)c(C(F)(F)F)c1 (stereo unspecified) the results were sEH inh 87, LYP act inactive, Measles CPE inactive, sEH activator inactive and PTPN22 inh 2 inactive.
